ChEMBL document CHEMBL2218924, “A broad activity screen in support of a chemogenomic map for kinase signalling research and drug discovery” (Biochem J, 2013)

Columns and labels:
[1] = biological target: MAP kinase-activated protein kinase 2 (Homo sapiens) (UniProt P49137); details: at 10 µM
[2] = biological target: MAP kinase-activated protein kinase 3 (Homo sapiens) (UniProt Q16644); details: at 10 µM
[3] = biological target: Serine/threonine-protein kinase MARK1 (Homo sapiens) (UniProt Q9P0L2); details: at 1 µM
Chain of Serine/threonine-protein kinase MARK1 (Homo sapiens) (Q9P0L2 whole entry, looked up): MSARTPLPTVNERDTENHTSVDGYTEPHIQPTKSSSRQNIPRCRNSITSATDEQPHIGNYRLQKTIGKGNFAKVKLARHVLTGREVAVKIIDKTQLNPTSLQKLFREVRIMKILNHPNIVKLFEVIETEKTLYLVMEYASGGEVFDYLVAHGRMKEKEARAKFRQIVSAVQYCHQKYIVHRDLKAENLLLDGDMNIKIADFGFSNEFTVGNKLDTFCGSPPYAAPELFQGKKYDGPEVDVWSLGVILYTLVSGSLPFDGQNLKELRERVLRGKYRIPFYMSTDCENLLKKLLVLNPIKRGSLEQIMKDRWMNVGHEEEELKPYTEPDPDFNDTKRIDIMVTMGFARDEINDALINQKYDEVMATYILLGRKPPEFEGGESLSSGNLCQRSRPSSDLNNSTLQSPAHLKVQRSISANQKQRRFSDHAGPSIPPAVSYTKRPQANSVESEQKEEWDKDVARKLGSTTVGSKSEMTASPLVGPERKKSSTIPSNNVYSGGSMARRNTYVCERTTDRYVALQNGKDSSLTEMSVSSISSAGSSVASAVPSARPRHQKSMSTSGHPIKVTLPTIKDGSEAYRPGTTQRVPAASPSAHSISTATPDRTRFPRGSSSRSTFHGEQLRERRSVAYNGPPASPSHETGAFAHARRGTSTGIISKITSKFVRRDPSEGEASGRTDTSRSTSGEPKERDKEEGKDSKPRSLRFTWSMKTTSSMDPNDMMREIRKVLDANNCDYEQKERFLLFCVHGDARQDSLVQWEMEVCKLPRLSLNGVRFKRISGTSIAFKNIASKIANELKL

[4] = biological target: Serine/threonine-protein kinase MARK1 (Homo sapiens) (UniProt Q9P0L2); details: at 10 µM
[5] = biological target: Dual specificity mitogen-activated protein kinase kinase 1 (Homo sapiens) (UniProt Q02750); details: at 1 µM
Chain of Dual specificity mitogen-activated protein kinase kinase 1 (Homo sapiens) (Q02750 whole entry): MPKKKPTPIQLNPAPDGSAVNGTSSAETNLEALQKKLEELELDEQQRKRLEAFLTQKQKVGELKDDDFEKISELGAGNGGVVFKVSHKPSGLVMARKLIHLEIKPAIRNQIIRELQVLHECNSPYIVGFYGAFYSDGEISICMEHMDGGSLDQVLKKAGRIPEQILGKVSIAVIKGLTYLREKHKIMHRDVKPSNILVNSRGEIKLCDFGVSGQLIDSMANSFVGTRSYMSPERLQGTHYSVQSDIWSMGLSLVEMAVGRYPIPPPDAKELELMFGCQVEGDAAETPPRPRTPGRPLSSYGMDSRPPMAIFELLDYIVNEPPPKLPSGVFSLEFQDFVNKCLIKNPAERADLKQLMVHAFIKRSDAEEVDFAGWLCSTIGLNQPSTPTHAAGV

[6] = biological target: Dual specificity mitogen-activated protein kinase kinase 1 (Homo sapiens) (UniProt Q02750); details: at 10 µM
[7] = biological target: Maternal embryonic leucine zipper kinase (Homo sapiens) (UniProt Q14680); details: at 1 µM
Chain of Maternal embryonic leucine zipper kinase (Homo sapiens) (Q14680 whole entry, looked up): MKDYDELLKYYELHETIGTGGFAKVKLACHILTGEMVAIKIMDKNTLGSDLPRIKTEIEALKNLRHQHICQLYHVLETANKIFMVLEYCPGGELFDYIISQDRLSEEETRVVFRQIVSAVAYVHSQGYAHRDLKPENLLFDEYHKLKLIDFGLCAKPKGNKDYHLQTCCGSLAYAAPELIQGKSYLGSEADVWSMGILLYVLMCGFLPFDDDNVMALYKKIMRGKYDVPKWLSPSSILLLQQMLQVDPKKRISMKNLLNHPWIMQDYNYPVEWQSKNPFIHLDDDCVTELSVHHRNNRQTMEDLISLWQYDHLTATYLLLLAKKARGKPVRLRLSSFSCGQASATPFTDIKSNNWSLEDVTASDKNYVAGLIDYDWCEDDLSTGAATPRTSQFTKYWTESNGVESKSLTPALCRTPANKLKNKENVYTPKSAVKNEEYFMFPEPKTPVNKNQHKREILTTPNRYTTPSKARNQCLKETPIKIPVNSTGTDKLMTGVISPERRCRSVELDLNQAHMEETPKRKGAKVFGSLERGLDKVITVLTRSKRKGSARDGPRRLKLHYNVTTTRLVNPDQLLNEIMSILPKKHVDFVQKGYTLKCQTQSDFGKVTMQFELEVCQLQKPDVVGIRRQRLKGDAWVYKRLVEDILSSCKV

[8] = biological target: Maternal embryonic leucine zipper kinase (Homo sapiens) (UniProt Q14680); details: at 10 µM
[9] = biological target: Misshapen-like kinase 1 (Homo sapiens) (UniProt Q8N4C8); details: at 1 µM
Chain of Misshapen-like kinase 1 (Homo sapiens) (Q8N4C8 whole entry, looked up): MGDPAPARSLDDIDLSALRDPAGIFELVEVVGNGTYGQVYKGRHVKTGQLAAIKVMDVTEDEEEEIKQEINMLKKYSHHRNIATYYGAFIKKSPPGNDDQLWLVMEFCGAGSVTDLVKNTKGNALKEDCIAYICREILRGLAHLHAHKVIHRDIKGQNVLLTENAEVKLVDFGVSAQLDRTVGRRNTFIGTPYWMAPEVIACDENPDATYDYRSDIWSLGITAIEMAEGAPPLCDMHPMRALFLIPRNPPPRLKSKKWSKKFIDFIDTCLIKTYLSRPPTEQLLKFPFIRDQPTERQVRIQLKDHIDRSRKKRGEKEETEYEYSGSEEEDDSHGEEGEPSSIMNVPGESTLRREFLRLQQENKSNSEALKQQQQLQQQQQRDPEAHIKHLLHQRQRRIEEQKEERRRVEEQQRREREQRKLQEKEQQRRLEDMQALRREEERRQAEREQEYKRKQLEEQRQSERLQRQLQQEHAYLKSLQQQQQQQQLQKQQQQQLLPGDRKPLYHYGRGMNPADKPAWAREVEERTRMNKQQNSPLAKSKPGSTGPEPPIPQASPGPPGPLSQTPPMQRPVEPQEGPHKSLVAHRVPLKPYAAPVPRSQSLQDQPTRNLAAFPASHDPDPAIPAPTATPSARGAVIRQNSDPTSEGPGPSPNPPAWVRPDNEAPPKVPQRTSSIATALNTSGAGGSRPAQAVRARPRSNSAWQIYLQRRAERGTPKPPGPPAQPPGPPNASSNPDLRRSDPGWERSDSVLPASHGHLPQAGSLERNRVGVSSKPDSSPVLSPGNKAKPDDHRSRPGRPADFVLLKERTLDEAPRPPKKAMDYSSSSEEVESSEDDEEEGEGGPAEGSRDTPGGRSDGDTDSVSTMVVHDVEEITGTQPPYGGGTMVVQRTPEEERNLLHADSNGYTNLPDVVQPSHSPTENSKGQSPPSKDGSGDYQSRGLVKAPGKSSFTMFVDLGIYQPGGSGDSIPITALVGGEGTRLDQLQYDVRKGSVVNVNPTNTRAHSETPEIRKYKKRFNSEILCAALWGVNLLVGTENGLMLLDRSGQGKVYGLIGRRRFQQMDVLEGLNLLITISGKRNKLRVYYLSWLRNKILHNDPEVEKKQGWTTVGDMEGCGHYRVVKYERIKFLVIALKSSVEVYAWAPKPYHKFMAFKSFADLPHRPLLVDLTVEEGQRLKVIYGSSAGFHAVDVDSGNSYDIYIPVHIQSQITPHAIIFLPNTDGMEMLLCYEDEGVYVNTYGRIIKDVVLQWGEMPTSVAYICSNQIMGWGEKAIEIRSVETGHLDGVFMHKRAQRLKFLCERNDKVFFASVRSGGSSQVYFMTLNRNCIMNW

[10] = biological target: Misshapen-like kinase 1 (Homo sapiens) (UniProt Q8N4C8); details: at 10 µM

Chain of MAP kinase-activated protein kinase 3 (Homo sapiens) (Q16644 whole entry, looked up): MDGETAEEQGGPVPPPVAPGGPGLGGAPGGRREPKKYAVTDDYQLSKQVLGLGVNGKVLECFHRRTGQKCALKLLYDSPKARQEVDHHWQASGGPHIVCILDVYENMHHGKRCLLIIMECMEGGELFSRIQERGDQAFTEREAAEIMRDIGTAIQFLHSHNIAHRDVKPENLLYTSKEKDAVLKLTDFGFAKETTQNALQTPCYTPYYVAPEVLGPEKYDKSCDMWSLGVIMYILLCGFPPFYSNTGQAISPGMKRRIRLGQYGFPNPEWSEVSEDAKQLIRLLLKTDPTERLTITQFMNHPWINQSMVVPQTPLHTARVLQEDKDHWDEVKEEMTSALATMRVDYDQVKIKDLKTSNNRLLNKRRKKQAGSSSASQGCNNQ
Chain of MAP kinase-activated protein kinase 2 (Homo sapiens) (P49137 whole entry, looked up): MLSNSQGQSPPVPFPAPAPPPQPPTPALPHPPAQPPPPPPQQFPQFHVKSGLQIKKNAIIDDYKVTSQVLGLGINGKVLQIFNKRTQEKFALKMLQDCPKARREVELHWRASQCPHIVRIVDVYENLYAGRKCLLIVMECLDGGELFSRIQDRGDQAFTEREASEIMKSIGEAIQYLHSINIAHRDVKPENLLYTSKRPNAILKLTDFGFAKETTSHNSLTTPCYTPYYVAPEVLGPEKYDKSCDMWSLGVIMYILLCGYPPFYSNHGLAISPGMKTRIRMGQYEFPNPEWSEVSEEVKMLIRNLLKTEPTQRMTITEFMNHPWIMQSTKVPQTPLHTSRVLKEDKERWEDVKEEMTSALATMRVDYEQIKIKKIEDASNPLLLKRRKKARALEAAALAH

Compound | residual activity [1] | residual activity [2] | residual activity [3] | residual activity [4] | residual activity [5] | residual activity [6] | residual activity [7] | residual activity [8] | residual activity [9] | residual activity [10]
O=C1NC(=O)c2c1c1c3ccccc3[nH]c1c1[nH]c3cc(Br)ccc3c21 | 93% | 89% | 67% | 34% | 75% | 98% | 87% | 82% | 109% | 90%
CN(C)CCCn1cc(C2=C(c3c[nH]c4ccccc34)C(=O)NC2=O)c2ccccc21 | 73% | 109% | 65% | 25% | 109% | 52% | 41% | 13% | 84% | 47%
O=C(Nc1cccc(Nc2nccc(Nc3cccc(C(F)(F)F)c3)n2)c1)C1CC1 | 100% | 107% | 93% | 50% | 106% | 77% | 61% | 63% | 87% | 59%
O=[N+]([O-])c1ccc(-c2nc(-c3ccc(F)cc3)c(-c3ccncc3)[nH]2)cc1 | 102% | 104% | 91% | 90% | 109% | 127% | 97% | 87% | 74% | 63%
O=C1Nc2ccccc2/C1=C1/Nc2ccccc2/C1=N\OCCC(O)CO (stereo not given) | 61% | 80% | 40% | 8% | 26% | 21% | 7% | 5% | 44% | 17%
Cc1nc2cc3nc(-c4cccs4)cnc3cc2n1C | 114% | 100% | 107% | 100% | 120% | 91% | 89% | 67% | 112% | 98%
COc1cc2ncnc(Nc3ccc(Oc4ccccc4)cc3)c2cc1OC | 108% | 127% | 83% | 81% | 89% | 38% | 76% | 129% | 99% | 89%
O=C1Nc2cc(Br)ccc2/C1=C1/Nc2ccccc2/C1=N\O | 90% | 91% | 21% | 19% | 71% | 107% | 34% | 48% | 91% | 70%
CN(C)c1ccc(/C=C2\C(=O)Nc3ccccc32)cc1 | 93% | 94% | 83% | 49% | 114% | 73% | 49% | 26% | 82% | 30%
Cc1nc(-c2ccccc2)c(-c2ccncc2)o1 | 110% | 101% | 97% | 89% | 105% | 106% | 104% | 89% | 118% | 88%
c1ccc2c(-c3ccncc3)c[nH]c2c1 | 94% | 101% | 81% | 77% | 87% | 75% | 91% | 76% | 85% | 43%
COc1cc2ncnc(N3CCN(C(=O)Nc4ccc(Oc5ccccc5)cc4)CC3)c2cc1OC | 110% | 117% | 86% | 78% | 115% | 94% | 81% | 101% | 95% | 88%
CCN(CC)CCCCN1c2ccccc2Oc2ccc(Cl)cc21 | 133% | 146% | 106% | 106% | 117% | 115% | 96% | 105% | 107% | 95%
CCN(CC)C(=O)c1ccc(Nc2nc(OCC3CCCCC3)c3nc[nH]c3n2)cc1 | 39% | 69% | 60% | 17% | 48% | 48% | 40% | 3% | 94% | 63%
Cc1ccc(NC2=CC(=O)c3sc(C)nc3C2=O)cc1 | 87% | 61% | 87% | 80% | 99% | 116% | 95% | 85% | 106% | 94%
CNc1cc2c(Nc3cccc(Br)c3)ncnc2cn1 | 112% | 99% | 88% | 73% | 84% | 53% | 109% | 112% | 92% | 87%
CO[C@@H]1[C@H](N(C)C(=O)c2ccccc2)C[C@H]2O[C@]1(C)n1c3ccccc3c3c4c(c5c6ccccc6n2c5c31)C(=O)NC4 | 47% | 37% | 1% | 0% | 74% | 56% | 5% | 2% | 52% | 18%
Cn1nc2c3c(cccc31)C(=O)c1ccccc1-2 | 73% | 66% | 76% | 62% | 95% | 91% | 67% | 59% | 93% | 80%
O=c1cc(-c2cccc3c2Sc2ccccc2S3)oc(N2CCOCC2)c1 | 85% | 79% | 104% | 96% | 111% | 104% | 93% | 90% | 111% | 100%
CC(C)n1cnc2c(NCc3ccccc3)nc(NCCCO)nc21 | 90% | 80% | 81% | 81% | 103% | 110% | 86% | 77% | 108% | 100%

Compound | residual activity [1] | residual activity [2] | residual activity [3] | residual activity [4] | residual activity [5] | residual activity [6] | residual activity [7] | residual activity [8] | residual activity [9] | residual activity [10]
COc1cccc(-c2cc(=O)c3ccccc3o2)c1N | 78% | 97% | 87% | 85% | 103% | 111% | 109% | 113% | 98% | 96%
Cn1cc(/C=C2\C(=O)Nc3ccc(S(N)(=O)=O)cc32)c2ccccc21 | 71% | 88% | 23% | 7% | 42% | 19% | 42% | 51% | 56% | 61%
Nc1n[nH]c2nnc(-c3c(-c4ccccc4)nn4ccccc34)cc12 | 94% | 93% | 83% | 78% | 89% | 38% | 91% | 97% | 89% | 39%
CO[C@H]1[C@@H](OC)C[C@H](C)[C@@H](OC)C2=CC(=O)C=C(NC(=O)/C(C)=C/C=C/[C@H](OC)[C@@H](OC(N)=O)/C(C)=C/[C@@H]1C)C2=O | 85% | 81% | 92% | 82% | 102% | 95% | 60% | 63% | 95% | 92%
CCOc1cc2ncnc(Nc3cccc(Br)c3)c2cc1OCC | 72% | 82% | 82% | 69% | 117% | 50% | 91% | 62% | 88% | 50%
CC(=O)O/N=C1\C(=C2\C(=O)Nc3cc(Br)ccc32)Nc2ccccc21 | 93% | 90% | 77% | 39% | 98% | 113% | 69% | 52% | 103% | 86%
CC#CC(=O)Nc1cc2c(Nc3ccc(F)c(Cl)c3)ncnc2cn1 | 92% | 96% | 87% | 83% | 111% | 103% | 76% | 99% | 96% | 91%
O=C1c2ccccc2-[n+]2ccc3c([nH]c4ccccc43)c21 | 98% | 89% | 80% | 77% | 97% | 110% | 85% | 67% | 99% | 87%
O=C1NC(=O)c2cc(Nc3ccc(F)cc3)c(Nc3ccc(F)cc3)cc21 | 93% | 69% | 82% | 75% | 109% | 122% | 89% | 76% | 83% | 71%
NC(=O)c1ccc2[nH]c(-c3ccc(Oc4ccc(Cl)cc4)cc3)nc2c1 | 126% | 127% | 85% | 70% | 91% | 111% | 91% | 83% | 91% | 66%
O=c1c2ccccc2[nH]c(=S)n1CCN1CCC(=C(c2ccc(F)cc2)c2ccc(F)cc2)CC1 | 89% | 86% | 100% | 87% | 98% | 92% | 86% | 86% | 88% | 65%
COc1ccc(CNc2nc(N(CCO)CCO)nc3c2ncn3C(C)C)cc1 | 81% | 98% | 85% | 72% | 103% | 120% | 77% | 38% | 103% | 92%
CO[C@H]1C[C@@H]2CC[C@@H](C)[C@@](O)(O2)C(=O)C(=O)N2CCCC[C@H]2C(=O)O[C@H]([C@H](C)C[C@@H]2CC[C@@H](O)[C@H](OC)C2)CC(=O)[C@H](C)/C=C(\C)[C@@H](O)[C@@H](OC)C(=O)[C@H](C)C[C@H](C)/C=C/C=C/C=C/1C | 115% | 133% | 78% | 71% | 132% | 97% | 88% | 97% | 81% | 74%
N#C/C(=C(\N)Sc1ccc(N)cc1)c1ccccc1C(F)(F)F | 69% | 88% | 72% | 54% | 104% | 101% | 67% | 62% | 106% | 91%
Cc1ccc(S(=O)(=O)/C=C/C#N)cc1 | 74% | 85% | 90% | 89% | 105% | 95% | 96% | 100% | 111% | 104%
Cc1cncc2cccc(S(=O)(=O)N3CCCN(C(=O)CN)C[C@H]3C)c12 | 87% |  | 73% | 43% |  |  | 74% | 24% | 91% | 72%
O=C1NC(=O)/C(=C/c2ccc3c(c2)OC(F)(F)O3)S1 | 87% | 81% | 100% | 76% | 114% | 109% | 114% | 82% | 85% | 73%
CC(=O)c1ccc(N2CCOCC2)cc1O |  | 111% | 93% | 91% | 102% |  | 90% | 100% | 108% | 88%
Nc1nc(Nc2ccc(S(N)(=O)=O)cc2)nn1C(=S)Nc1c(F)cccc1F | 9% | 41% | -1% | 0% | 16% | 6% | 17% | 24% | 18% | 2%
Ic1cccc(CSc2nnc(-c3ccncc3)o2)c1 | 67% | 82% | 4% | 5% | 69% | 77% | 24% | 13% | 98% | 95%
